Each structure is given as a SMILES string. Records with an inconclusive call do not appear. Activity calls are given as the source filed them. Unless noted, calls follow the shape of the dose curve; as a rule, active = well fitted inhibition curve with a large enough effect; inconclusive = small, poorly fitted or top-dose-only effect; inactive = flat fitted curve, though single readings scatter.

Test [1] deals with AA1029. Nature of the test: qHTS profiling for inhibitors of Plasmodium falciparum proliferation (AID 504749). Also: nearly all actives have a fitted effect of over 60% in size. Also: potency is read from the fitted curve at half-maximal effect.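 As to activity, negative = inhibition: 0% = DMSO vehicle and full inhibition = artemisinin control.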 The note with it: P. falciparum in erythrocytes, SYBR Green DNA, 72 h; series mostly up to 28.7 µM. In short, it runs like this:
(§1)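 Three-day growth assay of blood-stage parasites in erythrocytes (0.3% parasitemia, 2.5% hematocrit) at 37 C, 5% CO2, quantified by SYBR Green DNA staining after overnight detergent lysis.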
A general note: qHTS replaces the single test concentration by a dilution series.

Test [2] relates to AS120. The test is described as above. The conditions noted are these: P. falciparum in erythrocytes, SYBR Green DNA, 72 h; series mostly up to 28.7 µM. In short, it runs like this:
as §1

Test [3] has as its system ATS189. Described as above. The conditions noted are these: P. falciparum in erythrocytes, SYBR Green DNA, 72 h; series mostly up to 28.7 µM. In short, it runs like this: as §1
The test system of test [4] is C2A. Described as above. The conditions noted are these: P. falciparum in erythrocytes, SYBR Green DNA, 72 h; series mostly up to 28.7 µM. In short, it runs like this: as §1
Test [5] relates to CP194. The description is as above. The conditions noted are these: P. falciparum in erythrocytes, SYBR Green DNA, 72 h; series mostly up to 28.7 µM. In short, it runs like this: as §1
In test [6] the test system is CP201. The description is as above. The conditions noted are these: P. falciparum in erythrocytes, SYBR Green DNA, 72 h; series mostly up to 28.7 µM. In short, it runs like this: as §1
Test [7] concerns CP203. The description is as above. The note with it: P. falciparum in erythrocytes, SYBR Green DNA, 72 h; series mostly up to 28.7 µM. In short, it runs like this: as §1
The test system of test [8] is CP217. Described as above. The conditions noted are these: P. falciparum in erythrocytes, SYBR Green DNA, 72 h; series mostly up to 28.7 µM. In short, it runs like this: as §1
Test [9] relates to CP237. Described as above. The conditions noted are these: P. falciparum in erythrocytes, SYBR Green DNA, 72 h; series mostly up to 28.7 µM. In short, it runs like this:
as §1

The subject of test [10] is CP250. The test is described as above. The note with it: P. falciparum in erythrocytes, SYBR Green DNA, 72 h; series mostly up to 28.7 µM. In short, it runs like this:
as §1

Test [11] concerns CP256. Described as above. The note with it: P. falciparum in erythrocytes, SYBR Green DNA, 72 h; series mostly up to 28.7 µM. In short, it runs like this: as §1
The test system of test [12] is CP268. The description is as above. The note with it: P. falciparum in erythrocytes, SYBR Green DNA, 72 h; series mostly up to 28.7 µM. In short, it runs like this: as §1
For test [13], the system named is CP297. The description is as above. The note with it: P. falciparum in erythrocytes, SYBR Green DNA, 72 h; series mostly up to 28.7 µM. In short, it runs like this: as §1
The test system of test [14] is CP305. The description is as above. The note with it: P. falciparum in erythrocytes, SYBR Green DNA, 72 h; series mostly up to 28.7 µM. In short, it runs like this:
as §1

Test [15] relates to CP325. The description is as above. The note with it: P. falciparum in erythrocytes, SYBR Green DNA, 72 h; series mostly up to 28.7 µM. In short, it runs like this: as §1
For test [16], the system named is HB3. Described as above. The conditions noted are these: P. falciparum in erythrocytes, SYBR Green DNA, 72 h; series mostly up to 28.7 µM. In short, it runs like this: as §1
Test [17] has as its system PC15. The description is as above. The note with it: P. falciparum in erythrocytes, SYBR Green DNA, 72 h; series mostly up to 28.7 µM. In short, it runs like this: as §1
The subject of test [18] is PC49. Described as above. The note with it: P. falciparum in erythrocytes, SYBR Green DNA, 72 h; series mostly up to 28.7 µM. In short, it runs like this: as §1
For test [19], the system named is TAB109. The test is described as above. The conditions noted are these: P. falciparum in erythrocytes, SYBR Green DNA, 72 h; series mostly up to 28.7 µM. In short, it runs like this:
as §1

The nature of test [20]: S16 Schwann cell PMP22 intronic element beta-lactamase assay (AID 624044; calls by dose curve;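 also: 0% = DMSO and -100% = potassium clavulanate positive control; nearly all actives have a fitted effect of over 15% in size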). The note with it: S16 rat Schwann cells, PMP22 element beta-lactamase FRET, 24 h; ratio activity, negative = inhibition: at 38.3 µM (top of the series). In short, it runs like this:
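Rat S16 Schwann cells with beta-Lac driven by a PMP22 intronic element, compound-treated 24 h at 37 °C. LiveBLAzer FRET B/G read: 460 nm normalized to potassium clavulanate vs DMSO; 535 nm FRET as viability; concentration-effect curves classified.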

For the compound `CC1C(=O)C(=O)C=CN1C` (stereo not given), the Potency result in test [1], in test [2], in [3], in test [4], in [5] and in test [6] was “inactive” in each case. For the same compound, the Potency entry in [7], in test [8], in [9], in test [10], in test [11] and in test [12] was “inactive” in each case. For the same compound, the Potency entry in test [13], in [14], in test [15], in test [16], in test [17] and in test [18] was “inactive” throughout. For the same compound, the Potency entry in [19] is “inactive”.
In the case of `CC(CN1CC(=O)NC(=O)C1)N1CC(=O)NC(=O)C1` (stereo not given), the Potency entry in [20], in test [1], in test [2], in test [3], in test [4] and in test [5] was “inactive” each time. Also, the Potency entry in [6], in test [7], in [8], in test [9], in test [10] and in test [11] was “inactive” each time. Further, the Potency result in test [12], in test [13], in [14], in [15], in test [16] and in test [17] was “inactive” throughout. In addition, the Potency entry in [18] and in test [19] was “inactive” throughout.
`Nc1ncn(C2C[C@H](O)[C@@H](CO)O2)c(=O)n1` (stereo not given in full): the Potency result in test [1], in [2], in test [3], in test [4], in test [5] and in [6] was “inactive” each time. Further, the Potency entry in test [7], in test [8], in test [9], in test [10], in test [11] and in [12] was “inactive” each time. Further, the Potency result in [14], in test [15], in test [16], in test [17], in test [18] and in test [19] was “inactive” each time.
`Cc1cc2nc3c(=O)[nH]c(=O)nc-3n(CC(O)C(O)C(O)COP(=O)(O)O)c2cc1C` (stereo not given): the Potency result in test [20], in test [1], in test [2], in test [3], in [4] and in test [5] was “inactive” each time. The Potency result in test [6], in [7], in test [8], in test [9], in [10] and in [11] was “inactive” throughout. For the same compound, the Potency result in [12], in [13], in test [14], in test [15], in test [16] and in test [17] was “inactive” in each case. Further, the Potency entry in test [18] and in [19] was “inactive” throughout.
In the case of `Nc1nc2[nH]cc(CCc3ccc(C(=O)NC(CCC(=O)O)C(=O)O)cc3)c2c(=O)[nH]1` (stereo not given), the Potency in test [3] is 224 nM (active); in test [4], 316 nM (active); in [5], 3790 nM (active); in [8] it was 56.2 nM (active); in test [9] it was 79.4 nM (active); in [10], 251 nM (active). The Potency is 224 nM (active) in test [11]; 239 nM (active) in [13]; 70.8 nM (active) in [16]; 562 nM (active) in test [18]; 11200 nM (active) in test [19].
For `CC(=O)OC1C([N+]2(C)CCCCC2)C[C@H]2C3CC[C@H]4C[C@H](OC(C)=O)C([N+]5(C)CCCCC5)CC4(C)C3CCC12C` (stereo not given in full), the Potency entry in test [20], in test [1], in test [2], in test [3], in [4] and in [8] was “inactive” each time. Also, the Potency entry in [9], in test [10], in [11], in test [16], in test [17] and in test [18] was “inactive” in each case. Moreover, the Potency entry in test [19] was “inactive”. The Potency in [13] is 6010 nM (active).
With `CC(=O)CC(c1ccccc1)C1C(=O)Oc2ccccc2C1=O` (stereo not given), the Potency entry in test [20], in [1], in test [2], in [3], in test [4] and in test [5] was “inactive” throughout. Also, the Potency entry in test [6], in test [7], in test [8], in test [9], in test [10] and in test [11] was “inactive” throughout. Further, the Potency result in [12], in [13], in [14], in test [15], in [16] and in test [17] was “inactive” throughout. The Potency entry in test [18] and in test [19] was “inactive” throughout.
For the compound `CCCC(=O)Nc1c(I)cc(I)c(C[C@H](CC)C(=O)O)c1I`, the Potency entry in [20], in test [1], in test [2], in test [3], in test [4] and in test [5] was “inactive” each time. For the same compound, the Potency result in [6], in test [7], in [8], in test [9], in [10] and in test [11] was “inactive” throughout. Also, the Potency entry in [12], in test [13], in [14], in test [15], in [16] and in test [17] was “inactive” each time. For the same compound, the Potency entry in test [18] and in test [19] was “inactive” in each case.
Regarding `COc1ccc(S(=O)(=O)N2c3ccc(Cl)cc3[C@](O)(c3ccccc3Cl)[C@@H]2C(=O)N2CCC[C@H]2C(N)=O)cc1OC`, the Potency result in test [20], in [3], in test [4], in [5], in test [6] and in test [7] was “inactive” in each case. Also, the Potency result in test [8], in [10], in test [11], in test [12], in test [13] and in test [14] was “inactive” in each case. The Potency result in [15], in [16], in test [18] and in [19] was “inactive” in each case.
Consider `O=C(O)C(O)c1ccccc1` (stereo not given), for which the Potency result in test [20], in [1], in test [2], in test [3], in [4] and in test [5] was “inactive” each time. The Potency result in test [6], in [7], in [8], in test [9], in test [10] and in [12] was “inactive” throughout. Besides, the Potency entry in test [13], in [14], in [15], in test [16], in test [17] and in test [18] was “inactive” in each case. Also, the Potency result in test [19] is “inactive”.
As to `CO/N=C(/C(=O)N[C@@H]1C(=O)N2C(C(=O)O)=C(CSc3nnnn3C)CS[C@H]12)c1csc(N)n1`, the Potency entry in test [1], in test [2], in test [3], in test [4], in [5] and in test [6] was “inactive” throughout. Besides, the Potency entry in [8], in test [9], in test [10], in test [11], in test [12] and in test [13] was “inactive” throughout. For the same compound, the Potency entry in [14], in [15], in [16], in test [17], in test [18] and in [19] was “inactive” throughout.
In the case of `CCCCC(=O)O[C@]1(C(=O)CO)CCC2C3CCC4=CC(=O)CCC4(C)C3C(O)CC21C` (stereo not given in full), the ratio activity, negative = inhibition in [20] is -11.9% (active). Also, the Potency entry in [1], in [2], in test [3], in test [4], in test [5] and in test [6] was “inactive” each time. For the same compound, the Potency entry in [7], in test [8], in test [9], in test [10], in test [11] and in test [12] was “inactive” each time. The Potency result in test [13], in test [14], in [15], in test [16], in [17] and in [18] was “inactive” each time. In test [19], the Potency result was “inactive”.
